This is a sample that favours compounds with a hit; in the whole collection about 1.1% have one here.
HTT cytoprotect = Huntington cell model cytoprotection by ATP luminescence | PC12 HTT-Q103 induced, cytoprotection, ATP luminescence, 40 h | hit rate 0.14% among 230,000 | Potency, µM (highest dose often 56.4 µM), without a hit: cytoprotection (ATP increase), actives largely listed as activators | AID 1471; note: potency is the fitted concentration of half-maximal effect; % of control where 0% means no effect; nearly all actives have a fitted effect of over 45% in size
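Stable PC12 Q103-GFP cells in serum-supplemented, phenol red-free DMEM; induction by tebufenozide at 100 nM final; compound dose series; cell viability quantified luminescently from ATP.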
HTT aggregate = mutant huntingtin aggregation inhibition; Potency, µM (titrated, usually from 46.1 µM), for the others: at the highest dose activity change, negative = inhibition, most hits filed as inhibitors; hit rate 1.1% among 220,000; PC12 HttQ103-GFP aggregates, Acumen cytometry, 40 h; note: potency is the fitted concentration of half-maximal effect; % is set by controls: 0 for no effect and ±100 for the full control effect; nearly all actives have a fitted effect of over 60% in size
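PC12 cells with ecdysone-inducible HTT exon1 Q103-GFP, induced by 100 nM tebufenozide, given compounds in a concentration series. GFP aggregates (1–25 um, 6 SD above background) counted in lysates by laser-scanning cytometry, 488 nm excitation.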
MBNL1 CUG block = blocks human MBNL1 binding to CUG repeat RNA; hit rate 0.036% among 280,000; TR-FRET MBNL1-His/biotin-(CUG)12 binding, 665/545 ratio; AID 2675; Q9NR56; Potency, µM (doses to about 57.5 µM), for the others: top-dose activity change, negative = inhibition, usual class: inhibitors; active = well fitted inhibition curve with a large enough effect in the signal ratio, with a control signal flat, not every such curve was filed as active; inconclusive = small, poorly fitted or top-dose-only effect, or effect the other way, or a change in a side signal; inactive = no such curve, though single readings can be large or run the other way; the % refers to the signal ratio; note: potency is the fitted concentration of half-maximal effect; % is set by controls: 0 for no effect and ±100 for the full control effect
Target sequence (Q9NR56 whole entry, looked up): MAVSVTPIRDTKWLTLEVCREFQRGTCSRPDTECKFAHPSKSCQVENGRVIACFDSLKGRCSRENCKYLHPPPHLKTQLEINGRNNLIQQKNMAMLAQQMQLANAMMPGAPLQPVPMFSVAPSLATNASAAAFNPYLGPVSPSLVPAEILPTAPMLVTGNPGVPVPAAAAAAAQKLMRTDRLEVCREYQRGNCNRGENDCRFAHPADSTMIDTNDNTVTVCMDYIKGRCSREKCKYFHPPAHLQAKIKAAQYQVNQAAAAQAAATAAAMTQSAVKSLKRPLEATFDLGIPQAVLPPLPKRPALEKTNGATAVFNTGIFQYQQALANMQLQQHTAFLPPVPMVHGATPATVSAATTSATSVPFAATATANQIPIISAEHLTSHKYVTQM
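Inhibition of protein-RNA binding appears as loss of TR-FRET between terbium anti-His antibody on MBNL1-His and streptavidin-XL665 on biotin-(CUG)12. Activity is normalized to buffer-only and uninhibited-complex controls.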
Lamin A splicing = modulators of lamin A splicing | HeLa LMNA splicing GFP/RFP minigene ratio, 48 h | Potency, µM (series often up to 46.1 µM), for the others: top-dose ratio change, negative = inhibition, most hits filed as inhibitors | hit rate 0.01% among 200,000; active = well fitted inhibition curve with a large enough effect in the signal ratio, with a control signal flat, not every such curve was filed as active; inconclusive = small, poorly fitted or top-dose-only effect, or effect the other way, or a change in a side signal; the % refers to the signal ratio; note: potency is the fitted concentration of half-maximal effect; % is set by controls: 0 for no effect and ±100 for the full control effect
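Read-out is the ratio of GFP to DsRed2 object intensity, acquired by 488 nm laser-scanning cytometry on HeLa lamin A-EGFP minigene reporter cells. Compound incubation 48 hrs at 37 °C in Opti-MEM with 2% FBS; DMSO 0.5% final.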
NPSR antagonist = neuropeptide S receptor (human) antagonism, cAMP. Q6W5P4. CHO-NPSR cells, cAMP TR-FRET, antagonist mode. Potency, µM (top dose mostly 38.3 µM), for the others: at the highest dose activity change, negative = inhibition, most hits filed as inhibitors. hit rate 1% among 220,000. AID 1461; note: potency is the fitted concentration of half-maximal effect; % is set by controls: 0 for no effect and ±100 for the full control effect; nearly all actives have a fitted effect of over 50% in size
Target sequence (Q6W5P4 whole entry, looked up): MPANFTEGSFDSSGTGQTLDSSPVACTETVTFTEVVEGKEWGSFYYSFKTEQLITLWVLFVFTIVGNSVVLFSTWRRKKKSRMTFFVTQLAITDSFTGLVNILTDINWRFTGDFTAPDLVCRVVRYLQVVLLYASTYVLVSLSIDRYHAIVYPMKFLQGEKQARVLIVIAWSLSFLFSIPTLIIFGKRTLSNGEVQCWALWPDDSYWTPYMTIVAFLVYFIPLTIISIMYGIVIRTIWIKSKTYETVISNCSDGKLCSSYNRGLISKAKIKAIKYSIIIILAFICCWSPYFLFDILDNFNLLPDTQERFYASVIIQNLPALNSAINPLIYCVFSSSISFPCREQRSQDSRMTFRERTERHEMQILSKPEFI
CBFb-RUNX1 inh = CBF-beta/RUNX1 interaction disruption; Q01196+Q13951; AlphaScreen CBFb-His/RUNX1-biotin binding, biochemical; Potency, µM (doses to about 59.8 µM), for the others: top-dose activity, negative = inhibition, actives largely listed as inhibitors; 230,000 tested, under 10 active; AID 1477; note: % of control where 0% means no effect
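AlphaScreen proximity signal reports loss of binding between His-tagged CBF-beta and biotin-labelled RUNX1, each at 30 nM. Proteins are pre-associated for 20 minutes, compounds added for 15 minutes, then beads for 90 minutes, all at ambient temperature.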
* hit, by the source's call; ? = inconclusive; . = not tested or not shown; [ ] = another dose, or the depositor's remark. Unless noted, calls come from the whole dose curve; as a rule, active = well fitted curve in the direction sought with a large enough effect; inconclusive = small, poorly fitted or top-dose-only effect, or another doubt; inactive = no such curve, though single readings can be large; an effect the other way counts as inactive or inconclusive.

SMILES	HTT cytoprotect	HTT aggregate	MBNL1 CUG block	Lamin A splicing	NPSR antagonist	CBFb-RUNX1 inh
Cc1ccc(C(c2sc3nc(-c4ccco4)nn3c2O)N2CCOCC2)cc1 (configuration not stated)	.	.	.	14%[46 µM]	.	.
O=C(CCCCCn1c(=S)[nH]c2ccc(N3CCOCC3)cc2c1=O)NCc1ccc2c(c1)OCO2	.	28%	0%	.	-59%	-2%
CN(C)C=Nc1c(C(=O)c2ccccc2)sc2nccc(N(C)C)c12	.	6.3µM*	36%[11.5 µM]	-3%	-7%	14%
C=CC[C@@](C(C)=O)(C(=O)OC)C(NC(=O)OC(C)(C)C)c1ccccc1 (some centres not stated)	-58%	.	.	.	.	3%
COc1cc2[nH]c3c(N4CCN(c5ccccn5)CC4)ncnc3c2cc1OC	-165%[0.074 µM]	20µM*	-5%	?	?	-15%
COc1ccc(-c2cc(-c3ccccc3)nc(SCC(=O)Nc3nccs3)c2C#N)cc1	9%[10 µM]	-6%	0%	-7%	?	-1%
CCCCCC1C/C(=N\O)C=C(C)C1C(=O)OC (configuration not stated)	11%[10 µM]	13%[9.22 µM]	8%	.	-14%	6%
CCOC(=O)N1CCc2c(sc(NC(=O)c3ccc(Cl)s3)c2C(N)=O)C1	-4%	12%	-6%	?	2.5µM*	5%
CCCCCCC1/C(=N/O)CCC1C(=O)OC (configuration not stated)	10%	4µM*	-5%	11%	8%[46.1 µM]	4%
CCOC(=O)N1CCC(c2cc(=O)n3[nH]c(C)c(-c4ccc(F)cc4)c3n2)CC1	-21%	11µM*	-2%	?	-8%[46.1 µM]	3%
CCCc1cc(COC)c(C#N)c(=O)[nH]1	-7%[10 µM]	.	.	.	.	.
CCCCCCCCCCCCCCCC(=O)NCC(COP(=O)([O-])OCC[N+](C)(C)C)OCC (configuration not stated)	.	.	.	?	10µM*	0%
Cc1ccc(S(=O)(=O)Oc2ccccc2/C=N/NC(N)=S)cc1	-53%[10 µM]	?	1%	?	-3%[46.1 µM]	0%
CC(C)(C)c1ccc(C(=O)NCC(c2cccnc2)N2CCc3ccccc3C2)cc1 (configuration not stated)	.	.	.	-7%[46 µM]	.	.
COc1ccc(Cl)c2sc(NC(=O)c3ccc(S(=O)(=O)N4CCOCC4)cc3)nc12	.	.	.	-5%[46 µM]	.	.
O=C(OCc1ccccc1F)c1ccc2c(c1)-c1ccccc1C2=O	-7%	0.79µM*	7%	?	-25%[46.1 µM]	-3%
COc1ccc(C2C(=O)N(C3CCCCCC3)CC(=O)N2Cc2ccc(C)cc2)cc1 (configuration not stated)	.	.	.	11%[46 µM]	.	.
CC(=O)C1=C(C)NC(SCC(=O)c2cc(Cl)ccc2Cl)=C(C#N)C1c1ccco1 (configuration not stated)	-4%	?	9%	?	10µM*	7%
CCn1cc(C(=O)NCc2ccco2)c(=O)c2cc(S(=O)(=O)N3CCC(C)CC3)ccc21	-62%[0.074 µM]	?	10%	2%	?	-3%
CC(=O)Nc1nonc1-c1nnc(SCc2ccc(F)cc2)n1C	.	.	.	19%[46 µM]	.	.
N#CC(C#N)=C1C=C2C=C(N3CCCCC3)CCC2CC1 (configuration not stated)	.	10µM*	?	?	-32%	5%
COc1ccccc1C(=O)NC(=S)Nc1ccc(Cc2ccncc2)cc1	.	.	-4%	.	.	.
COc1cccc(NC(=O)Cn2c(=O)n(CCC(=O)NCc3ccco3)c(=O)c3ccccc32)c1	3.2µM*	21%	.	-6%[46 µM]	-11%	0%
Cc1ccc(OCc2nnc(SCCN3CCOCC3)n2C)cc1	-2%[10 µM]	-8%	1%	5%	-1%[46.1 µM]	1%
Cc1ccc(NC2=C(Cl)C(=O)c3ccccc3C2=O)cc1	-29%[10 µM]	10µM*	?	?	-29%[46.1 µM]	-2%
SMILES	HTT cytoprotect	HTT aggregate	MBNL1 CUG block	Lamin A splicing	NPSR antagonist	CBFb-RUNX1 inh
CC(SCC(=O)NC(C)C1CC2CCC1C2)C(=O)O (configuration not stated)	0.89µM*	16%	.	3%	17%	7%
O=C(c1ccc([N+](=O)[O-])cc1)N1c2ncnn2C2(CCCCC2)[C@@H]2CCCC[C@@H]21	.	.	.	2%[46 µM]	.	.
CC(C)(C)c1cc(C(=O)NCc2ccccc2)ccn1	-9%	11µM*	-10%	?	3%[46.1 µM]	6%
O=C1C(=O)c2ccccc2C(O)=C1c1ccccc1F	-17%[10 µM]	-27%[9.22 µM]	?	7%[46 µM]	13µM*	-5%
Nc1nnc(Cc2ccc(Cl)c(Cl)c2)s1	-3%	5.6µM*	3%	-2%	2%[46.1 µM]	3%
NC(=O)COC(=O)CCSc1ccc(Cl)cc1	14µM*	?	-2%	-5%[46 µM]	9%	17%
Cc1ccccc1Oc1nnc(-c2cccs2)c2ccccc12	12%[10 µM]	3.5µM*	18%	?	?	-1%
COCCCNCCCOc1ccc(Cl)cc1C(C)(C)C	.	7.9µM*	.	?	-3%	2%
COc1ccc(Cl)c(N2CCN(CCCNC(=O)Nc3ccc(C)cc3)CC2)c1	-35%	35µM*	6%	?	-6%[46.1 µM]	-6%
COc1ccc(C(=O)Cn2nnc(-c3ccccc3NC(=O)C3CCCCC3)n2)cc1	-20%	13µM*	-4%	?	-17%[46.1 µM]	12%
CN1C[C@@H]2C(c3ccc(Cl)nc3)C3(c4ccccc4)CC2(C3)[C@H]1c1ccccc1 (some centres not stated)	-18%	-28%[9.22 µM]	10%	.	4µM*	7%
N=c1c2c(-c3ccccc3)c(-c3ccccc3)n(Cc3ccco3)c2ncn1Cc1ccccc1	-115%	?	4%	?	10µM*	-12%
O=C(Cl)COCc1ccccc1	.	.	.	.	.	2%
Fc1cccc2sc(Nc3nnc(-c4ccccc4)o3)nc12	-6%[1.9 µM]	11µM*	27%	?	?	-7%
CCCNC(=O)CN(c1ccc(F)cc1)S(=O)(=O)c1ccc2c(c1)OCCO2	-4%	9%	-3%	8%	-6%[46.1 µM]	5%
CCOc1ccc(S(=O)(=O)NCCc2sc3nc(-c4ccc(F)cc4)nn3c2C)cc1	.	.	.	5%[46 µM]	.	.
OC1OC[C@@H](O)[C@@H](O)[C@@H]1O (some centres not stated)	.	.	.	.	.	8%
Cc1cc(/C=C2\SC(=S)NC2=O)c(C)n1-c1ccc(O)cc1	-25%[10 µM]	3%[9.22 µM]	15%	.	?	?
CCOc1ccc(-n2c(-c3ccccc3)c[n+]3c2CCC3)cc1	-4%[10 µM]	6.3µM*	-4%	?	5%	2%

High-throughput results deposited in PubChem by National Center for Advancing Translational Sciences (NCATS).
